An excerpt weighted towards active compounds, which were near 3.2% of everything screened.
FMDV inh = foot and mouth disease virus antiviral activity | FMDV antiviral cell-based qHTS | Potency, µM (series often up to 57.9 µM), for inactives: at the highest dose activity change, negative = inhibition, usual class: inhibitors | hit rate 1.2% among 410,000 | AID 1159524; calls by dose curve; tested in HEK293T cells; note: read-out not given here; nearly all actives have a fitted effect of over 45% in size
VACV Venus inh = inhibitors of vaccinia virus (Venus reporter); Vaccinia virus Venus reporter expression, fluorescence; Potency, µM (top dose mostly 36.5 µM), for the others: top-dose activity change, negative = inhibition, hits mostly inhibitors; hit rate 0.46% among 330,000; AID 720580; calls by dose curve; tested in A549 cells; note: nearly all actives have a fitted effect of over 30% in size
VACV mCherry inh = inhibitors of vaccinia virus infection (mCherry reporter signal) | Vaccinia virus mCherry reporter infection, fluorescence | Potency, µM (doses to about 36.5 µM), inactives show at the top dose activity change, negative = inhibition, actives largely listed as inhibitors | hit rate 0.63% among 310,000; calls by dose curve; tested in A549 cells; note: nearly all actives have a fitted effect of over 35% in size
Marburg entry inh = inhibitors of Marburg virus binding or cell entry | Marburg virus pseudotyped entry inhibition, cell reporter | Potency, µM (series often up to 37.8 µM), without a hit: at the highest dose activity change, negative = inhibition, most hits filed as inhibitors | hit rate 1.8% among 300,000; calls by dose curve; tested in HEK293 cells
Lassa entry inh = Lassa virus entry inhibition; hit rate 1.2% among 300,000; AID 540256; Potency, µM (doses to about 37.9 µM), for inactives: at the top dose activity change, negative = inhibition, usual class: inhibitors; Lassa virus pseudotype entry inhibition, cell reporter; calls by dose curve; tested in HEK293 cells; note: nearly all actives have a fitted effect of over 50% in size
Starred values were filed as active, the others as inactive; i = inactive; ? = inconclusive; . = no result given; ! = not confirmed by another sample; [ ] = another dose, or the depositor's remark. % is set by controls: 0 for no effect and ±100 for the full control effect; potency is the fitted concentration of half-maximal effect.

SMILES	FMDV inh	VACV Venus inh	VACV mCherry inh	Marburg entry inh	Lassa entry inh
CCOC(=O)C1=C(NC(=S)NC(=O)c2ccccc2)c2ccccc2CC1C(C)C (configuration not stated)	0%	-9%	?	0.79µM*	0.89µM*
FC(F)(F)c1nc(-c2ccncc2)ncc1-c1nnnn1-c1ccccc1	-13%	.	.	-1%	-7%
Cc1cc(/C=N/NC(=O)c2cccs2)c(C)n1-c1ccccc1	13µM*	.	.	?	2.1µM*
CNC(=S)N1N=C(c2ccc(C)cc2)CC1c1ccc(Cl)cc1 (configuration not stated)	-22%	.	.	?	9.2µM*
c1ccc2[nH]c(CSc3nnc(-c4ccncc4)o3)nc2c1	?	?	.	-1%	4%
O=C(NCc1ccco1)c1ccc2c(c1)N(Cc1c(F)cccc1Cl)C(=O)c1ccccc1S2	-2%	-20%	-22%	?	?
O=C(Nc1cc(C(=O)NC2CCOCC2)c2c(c1)ncn2C1CCCC1)c1ccccc1	-7%	-9%	-15%	.	.
COc1ccc(C(=O)NC(=S)NNC(=O)COc2ccccc2)cc1	28µM*	-15%	?	?	18%
COc1ccc(Nc2ncc3c(n2)CC(c2ccccc2)CC3=O)cc1 (configuration not stated)	-16%	.	.	3%	0.92µM*
Cn1c(=O)n(CC(=O)OCc2ccccc2)c(=O)c2c1nc1n2CCCN1C1CCCCC1	28µM*	-18%	.	?	?
Cc1ccc(/C=N/Nc2cccc(C(=O)O)c2)s1	3.5µM*	-10%	i	1.1µM*	1.6µM*
Oc1c(C(Nc2cccnc2)c2ccccc2F)ccc2cccnc12 (configuration not stated)	.	?	10µM*	.	.
COC(=O)C1=C2CCCO[C@H]2[C@@H]2[C@@H](C)[C@H](OC)c3ccccc3[C@@H]12	.	.	.	2%[14.2 µM]	.
Cc1ccnn1CC(=O)N1CCOc2c(cc(-c3csc4ccccc34)cc2OC2CCOC2)C1 (configuration not stated)	0%	-2%	-7%	.	.
CN(C)c1ncc2nc(-c3ccccc3)c(=O)n(C)c2n1	31%	.	.	.	.
C/C(=N/NC(=O)c1ccc(C)s1)c1cccc(NC(=O)COc2ccc(Cl)cc2Cl)c1	15%	3%	.	?	-25%
CCNc1ccc(/C=C2\C=Cc3ccccc32)cc1	.	-5%	-8%	.	.
O=C(NCCN1Cc2ccccc2OC(c2ccccc2F)C1)c1cncs1 (configuration not stated)	-4%	2%	-17%	.	.
Clc1ccc(-n2cccc2CN2CCc3nnc(Cc4ccccc4)n3CC2)nc1	-13%	-11%	i	.	.
C[C@H]1CN([C@@H](C)CO)C(=O)Cc2cc(NC(=O)CCC(F)(F)F)ccc2O[C@H]1CN(C)Cc1ccc(-c2ccccc2)cc1	-25%	?	11µM*	.	.
C/C(=N\NC(=O)c1cc(-c2cccs2)nc2ccccc12)c1ccccn1	?	.	.	4.6µM*	6.5µM*
CCOC(=O)c1cnc(SCc2ccc(C(C)(C)C)cc2)nc1N	-27%	.	.	-3%	4.1µM*
O=C(O)c1cccc(C(=O)Nc2cccc(NC(=O)C3CCCO3)c2)c1 (configuration not stated)	?	-15%	i	11µM*	10µM*
CCc1nn(CC(=O)N2CCCCC2)c(=O)c2cc3sccc3n12	-9%	3%	5%	7%[46.1 µM]	.
CN(c1ccccc1)S(=O)(=O)c1cc(C(=O)N2CCN(c3ccccn3)CC2)ccc1Cl	13µM*	-21%	.	?	?
SMILES	FMDV inh	VACV Venus inh	VACV mCherry inh	Marburg entry inh	Lassa entry inh
Cc1ccc(-n2nc3c(=O)n(CCCC(=O)NCc4ccccc4C)nc(C)c3c2C)cc1	-21%	-28%	?	.	15%[46.1 µM]
COc1ccc(O[C@H]2C=C[C@@H](c3ccccc3)O[C@H]2CON=C2[C@H]3CCn4c(=O)n(-c5ccccc5)c(=O)n4[C@@H]3[C@H](O)[C@@H]3O[C@H]23)cc1	.	.	.	5%[14.2 µM]	.
Cc1ccc(-c2nnnn2-c2ccc(C)cc2)cc1	-10%	-2%	i	0%[46.1 µM]	-11%
Clc1ccccc1N1CCN(Cc2c[nH]c3ccccc23)CC1	-29%	-24%	-15%	?	-20%
CC(=O)c1c(C)[nH]c(C(=O)Nc2nc(-c3ccc(-c4ccccc4)cc3)cs2)c1C	11µM*	-18%	i	?	?
Cn1c(N)c(C(=O)COC(=O)/C=C/c2ccc(Cl)cc2Cl)c(=O)n(C)c1=O	40µM*	-13%	i	-5%	5%
CC(=O)n1c2ccccc2c2ccccc21	1%	-6%	-7%	0%	7%
c1ccc2cnccc2c1	.	-5%	-10%	.	.
CCOc1ccc(-c2nc(C#N)c(NCc3ccco3)o2)cc1	21%	-16%	?	5%[46.1 µM]	3%[46.1 µM]
O=C(c1nnsc1S(=O)c1ccc(Cl)cc1)N1CCOCC1 (configuration not stated)	35µM*	?	?	?	?
c1ccc(-c2ccc(-c3cnc4n3CCCCC4)cc2)cc1	-7%	8%	.	?	?
O=C(COc1ccc(CO)cc1Cl)Nc1ccc(F)cc1	-41%	.	.	6.5µM*	?
COc1ccccc1-n1cc(CN2CCOc3ccc(CN4C[C@@H](C)O[C@@H](C)C4)cc3C2)cn1	-22%	1%	-12%	.	.
CCOC(=O)c1ccc(NC(=O)c2cc(=O)c3ccc(C)c(C)c3o2)cc1	-5%	-13%	-10%	0%[46.1 µM]	15%[46.1 µM]
CNCCCCOc1ccccc1-c1ccccc1	-14%	?	-22%	7.1µM*	?
COc1ccc(N2CCN(C(=O)CSc3nnc4n3C(C)(C)Cc3ccccc3-4)CC2)cc1	20µM*	.	.	-19%	-24%
O=C(c1ccc(COc2ccccc2Br)o1)N1N=C(C(F)F)CC1(O)C(F)F (configuration not stated)	-24%	?	-8%	7.1µM*	-7%
CN(CC(=O)Nc1c(Cl)cccc1Cl)C(=O)CCNS(=O)(=O)c1ccccc1C(F)(F)F	-1%	-17%	?	-15%	2%
COc1ccc(CCNc2nc(-c3ccc(NC(C)=O)cc3)cs2)cc1OC	25µM*	-18%	-6%	?	?
O=C(c1ccc(S(=O)(=O)c2cccc(Cl)c2)c([N+](=O)[O-])c1)N1CCN(Cc2ccccc2)CC1	11µM*	-16%	-3%	?	?
CN(C)CC/C=C1/c2ccc(F)cc2Sc2ccc(Cl)cc21	-14%	3%[7.34 µM]	-1%[7.34 µM]	13µM*	?
CCN1CCCC1CNC(=O)c1cnn(-c2nccc(-c3cccs3)n2)c1C(C)C (configuration not stated)	3%	-10%	-21%	.	.
